Bioassay records deposited in PubChem by National Center for Advancing Translational Sciences (NCATS).
A selection: hits, their analogues and other compounds. The true share with any hit is near 19%.
DT40 TDP1 no CPT – qHTS for Inhibitors of human tyrosyl-DNA phosphodiesterase 1 (TDP1): qHTS in cells in absence of CPT | DT40 Tdp1-/- hTDP1 cells, no CPT, ATP luminescence, 48 h | Potency, µM (doses to about 46.2 µM), hits mostly inhibitors | actives 15% (n = 420,000); further: nearly all actives have a fitted effect of over 55% in size
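Camptothecin absent (DMSO only). Human TDP1-complemented DT40 knockout cells, 400 cells/well, 37 °C for minimum 48 hr; ATP measured via CellTiter-Glo, 30 min dark incubation, luminescence.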
MCF10A rerep – DNA re-replication induction in MCF 10a cells | Potency, µM (highest dose often 46.1 µM), hits mostly activators | actives 2.9% (n = 350,000) | MCF 10A DNA re-replication, Hoechst nuclear intensity, 48 h; further: nearly all actives have a fitted effect of over 50% in size
IL-1B inflam inh – inflammasome signaling inhibition, IL-1 beta readout; THP-1 LPS/ATP IL-1B secretion, AlphaLISA, 16 h; active compounds read low; activity change, % at 57.5 µM; actives 4.7% (n = 360,000); in the data active means activity change below about -50%; inconclusive means mostly about -30% to -49%
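Secreted IL-1B measured by AlphaLISA bead assay after 16 h compound exposure of THP-1 cells; compounds (final up to 57.5 uM) added 1 h before LPS (250 ng/mL) and ATP (1.25 mM) stimulation; lower signal means less secretion.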
DT40 TDP1 CPT – DT40-hTDP1 cell growth loss with CPT. chicken DT40 Tdp1-/-;hTDP1 cells + 20 nM CPT, ATP luminescence, 48 h. Potency, µM (highest dose often 46.2 µM), hits mostly inhibitors. actives 12% (n = 420,000). AID 686979; further: nearly all actives have a fitted effect of over 55% in size
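Chicken DT40 Tdp1-/- cells stably complemented with human TDP1 were seeded at 400 cells/well in medium containing 20 nM camptothecin, exposed to pin-transferred compounds, and grown at 37 °C for at least 48 hr. Viability was read as ATP luminescence.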
SW480 rerep – induces DNA re-replication in SW480 colon adenocarcinoma cells. SW480 DNA re-replication, Hoechst DNA content imaging, 48 h. Potency, µM (doses to about 46.1 µM), usual class: activators. actives 1.8% (n = 340,000); further: nearly all actives have a fitted effect of over 55% in size
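Cells (250 per well) received 23 nL compound or DMSO by pin tool and were kept 48 hr at 37 C, 5% CO2. Nuclei were then stained with Hoechst for 40 min and scanned for DNA content.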
BCR signal inh – blocks chronic active B-cell receptor signaling | ABC-DLBCL IkBa-CBG/CBR reporter, luminescence ratio, 4 h | Potency, µM (doses to about 46.1 µM), most hits filed as inhibitors | actives 0.05% (n = 340,000) | AID 493014; active means well fitted inhibition curve with a large enough effect in the signal ratio, with a control signal flat, not every such curve was filed as active; inconclusive means small, poorly fitted or top-dose-only effect, or effect the other way, or a change in a side signal; the % refers to the signal ratio
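TMD8 human ABC-DLBCL cells with doxycycline-inducible IκBα–green luciferase fusion and unfused red luciferase, in 0.5% FBS medium; compounds up to 46 uM, 4 h at 37C. Green/red luminescence ratio, filter-overlap corrected, fitted to concentration-response curves.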
Hits are given with their value; n = inactive; u = inconclusive; x = no result given; ! = not confirmed by another sample; [ ] = another dose, or the depositor's remark. Unless noted, the call rests on the fitted dose curve; in most records, active means well fitted curve in the direction sought with a large enough effect; inconclusive means small, poorly fitted or top-dose-only effect, or another doubt; inactive means no such curve, though single readings can be large; an effect the other way counts as inactive or inconclusive.

SMILES	DT40 TDP1 no CPT	MCF10A rerep	IL-1B inflam inh	DT40 TDP1 CPT	SW480 rerep	BCR signal inh
COP(=O)(OC)C(NC(=O)Nc1ccccc1)c1ccccc1 (configuration not stated)	n	n	n	n	n	n
CCCCC(C(=O)NC(C)(C)C)N(Cc1ccccc1Cl)C(=O)c1snc(C(N)=O)c1N (configuration not stated)	u	u	n	u	n	u
Cc1cccc2sc(N3CCN(C(=O)c4ccco4)CC3)nc12	u	x	x	u	x	n
COC(=O)[C@]12CCCCC=C1N(Cc1ccc(Cl)cc1Cl)C(=O)[C@H](CC(=O)N1CCCCC1)C2	18µM	x	n	u	x	x
COc1ccc(-n2c(-c3ccc(Br)cc3)c[n+]3c2CCCCC3)cc1	1.8µM	n	-78	1.8µM	n	n
COc1ccc(N2CC(C(=O)Nc3cc(C(F)(F)F)ccc3N3CCCC3)CC2=O)c(OC)c1 (configuration not stated)	23µM	u	n	u	n	n
COc1ccc(CC(=O)N(CC2CCCO2)c2nc3ccccc3s2)cc1 (configuration not stated)	13µM	n	n	u	n	n
CCOC(=O)C1=C(c2ccccc2)N=c2s/c(=C\c3ccco3)c(=O)n2C1c1cccs1 (configuration not stated)	u	n	n	u	n	u
CC(C)N(C(=O)CN1C(=O)NC(c2ccccc2)(c2ccccc2)C1=O)C(C)C	u	n	n	u	n	n
CN1c2ccccc2C(C)(C)C12CC(c1ccc(S(=O)(=O)N3CCCCC3)cc1)=NO2 (configuration not stated)	21µM	n	n	u	n	n
O=C(C[n+]1csc2ccccc21)c1ccc(O)c(O)c1	16µM	x	x	u	x	x
O=C(NC(=S)NC12CC3CC(CC(C3)C1)C2)c1ccc(F)cc1	23.1µM	u	n	u	u	n
O=C(/C=C/c1ccccc1[N+](=O)[O-])N1CCCCC1	n	n	n	u	n	n
Nc1ccc2ccc(O)cc2c1	n	7.3µM	n	n	18µM	x
CN(CC(=O)Nc1ccccc1Cl)C(=O)CSc1nnc(N)s1	n	n	n	n	n	n
OC(c1ccc(F)cc1)c1ncc(-c2cccc3ccccc23)[nH]1 (configuration not stated)	u	x	n	u	x	x
COc1ccc(-c2cc(-c3ccc(C)cc3)n[nH]2)c(O)c1	u	n	n	26µM	u	u
CSCCC(=O)N(C)CC1CCN(CCc2cccc(C(F)(F)F)c2)CC1	n	n	n	n	u	n
CCCC(=O)c1ccc(N2CCN(C(=O)c3ccccc3)CC2)c(F)c1	u	n	n	u	n	u
COC(=O)c1sc2cccc(F)c2c1S(=O)(=O)Nc1ccc(C)cc1Cl	n	x	x	n	x	x
Cc1ncc(Cc2ccccc2)c(C2CCN(S(=O)(=O)C[C@]34CC[C@H](CC3=O)C4(C)C)CC2)n1	15µM	x	x	u	x	x
CC(=O)Nc1ccc(S(=O)(=O)N2CCC(c3ccncc3)CC2)cc1	2.6µM	x	x	5.2µM	x	n
N#Cc1cccc(C2CC(OCCF)=CC(=O)O2)c1 (configuration not stated)	n	x	n	n	x	x
CCOC(=O)c1sc(NC(=O)c2cccnc2)c(C#N)c1C	n	n	n	n	n[9.22 µM]	n
O=C1Nc2ccccc2-c2nnnn2C1N1CCCCC1 (configuration not stated)	n	x	n	n	x	x
SMILES	DT40 TDP1 no CPT	MCF10A rerep	IL-1B inflam inh	DT40 TDP1 CPT	SW480 rerep	BCR signal inh
S=c1[nH]nc(-c2ccccc2)n1/N=C/c1ccc(-c2ccccc2Cl)o1	13µM	8.2µM	n	u	n	u
C[C@H](NS(=O)(=O)c1ccc2c(c1)OCCCO2)C(=O)N1CCN(Cc2ccc(C#N)cc2)CC1	n	n	n	u	n	n
COc1ccccc1NC(=O)CN1CCN(CC(=O)Nc2ccc3c(c2)OCO3)CC1	u	n	n	u	n	n
COc1cc(/C=C2\SC(=O)N(CCNC(=O)c3cnc(C)cn3)C2=O)cc(OC)c1OC	18.4µM	n	n	u	n	n
CN(C)C(=S)NC(=S)Nc1ccc2ccccc2c1	u	u	n	u	n	x
CC(C)(C)OC(=O)NCc1ccc(CNC(=O)c2nc[nH]c2C(=O)N2CCN(C(=O)OC(C)(C)C)CC2)cc1	18µM	n	n	u	n	u
COc1ccc(CCN2CN(S(=O)(=O)c3ccc(C)cc3)c3nc4ccccc4nc32)cc1OC	u	n	n	23µM	n	n
Cc1ccc(-c2nc(C3CCN(S(=O)(=O)c4ccc(C(F)(F)F)cc4)CC3)no2)cc1	n	n	n	n	n	n
CCc1nc2ccc(C(=O)Nc3ccc(NC(C)=O)cc3)cn2c1N(C)C(=O)Cc1ccccc1	u	x	n	n	x	x
CCN(CC)c1ccc(CNCc2cccs2)cc1	21µM	n	u	16µM	n	n
O=C(NC(=S)NNC(=O)c1ccccc1[N+](=O)[O-])c1ccc(Br)cc1	n	n	n	n	n	n
O=C(NCCCN1CCOCC1)c1ccc(Sc2ccc(Br)cc2)c([N+](=O)[O-])c1	10µM	n	n	6.5µM	n	n
COc1ccc(C(=O)N(C)[C@H]2C[C@H]3c4[nH]c5ccccc5c4CCN3C(=O)[C@H]2CO)cc1	u	x	n	n	x	x
CCc1ccc(Nc2ncc3c(n2)CC(c2ccc(OC)cc2)CC3=O)cc1 (configuration not stated)	16µM	18µM	n	u	21µM	n
CCOC(=O)N1CCN(C(=O)CN(Cc2ccc(Cl)cc2)S(C)(=O)=O)CC1	n	n	n	n	n	u
CC(C)OC(=O)/C(C#N)=C/c1cn(C)c2ccccc12	n	n	-54	n	n	u
Cc1ccc(NC(=O)CCN2CCN(C/C=C/c3ccccc3)CC2)cc1C	u	u	-53	u	n	n
Cc1ccc(CN(C)C(=O)COc2ccc(S(=O)(=O)N3CCCC3)cc2[N+](=O)[O-])c(C)c1	u	n	n	u	n	n
COC(=O)c1nn(-c2ccc(OC)cc2)c(=O)c2c(N)sc(C)c12	16µM	n	n	23µM	29µM	n
CS(=O)(=O)N(CC(=O)NCCSCc1ccccc1)c1cc(C(F)(F)F)ccc1Cl	14.6µM	x	x	20.6µM	x	x
